# Source: the supplement of paper PMC10849652
# Targets with a hit are over-represented here; the source holds about 7,900 in all. About 0.6% of all pairs of compound and target were hits. A number with no mark means an inactive call.
# How the values were obtained:
# Assay in all cases: log2 fold change, soluble protein after heating vs DMSO (PISA); higher = thermal stabilisation; K562 cells, 10 uM, 30 min; active = over 0.2 and 3.5 SD of the protein, either way, in both replicates (recomputed)
# [1] = compound: COC1=CC=C(C=C1)CN2C=CC3=C2C=C(C=C3)C(=O)NO
# Procedure, shortened: (§1)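 K562 cells at 2×10^6 cells/mL were treated for 30 min with 10 μM compound, and aliquots were heated for 3 min over 48°C-58°C before pooling. Extraction used PBS with 0.5% NP-40 at 4°C, and soluble protein was the supernatant after 21,000xg for 90 min, measured by TMTpro 16plex LC-MS/MS with channel sums equalised. Thermal stability values, relative to control samples and from duplicates, are log2 fold changes.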
# filanesib = compound: CON(C)C(=O)N1N=C(c2cc(F)ccc2F)S[C@@]1(CCCN)c1ccccc1 [filanesib]
# Procedure, shortened: as §1
# zotarolimus = compound: CO[C@H]1C[C@@H]2CC[C@@H](C)[C@@](O)(O2)C(=O)C(=O)N2CCCC[C@H]2C(=O)O[C@H]([C@H](C)C[C@@H]2CC[C@H](n3cnnn3)[C@H](OC)C2)CC(=O)[C@H](C)/C=C(\C)[C@@H](O)[C@@H](OC)C(=O)[C@H](C)C[C@H](C)/C=C/C=C/C=C/1C [zotarolimus]
# Procedure, shortened: as §1
# idasanutlin = compound: COc1cc(C(=O)O)ccc1NC(=O)[C@@H]1N[C@@H](CC(C)(C)C)[C@](C#N)(c2ccc(Cl)cc2F)[C@H]1c1cccc(Cl)c1F [idasanutlin]
# Procedure, shortened: as §1
# alisertib = compound: COc1cc(Nc2ncc3c(n2)-c2ccc(Cl)cc2C(c2c(F)cccc2OC)=NC3)ccc1C(=O)O [alisertib]
# Procedure, shortened: as §1
# [2] = compound: COc1cc2nc(-c3cc(F)ccc3O)nc(N[C@@H]3CNC[C@H]3C(C)(C)O)c2cc1OC
# Procedure, shortened: as §1
# gefitinib = compound: COc1cc2ncnc(Nc3ccc(F)c(Cl)c3)c2cc1OCCCN1CCOCC1 [gefitinib]
# Procedure, shortened: as §1
# [3] = compound: COc1cccc2cc(-c3nc([C@H]4CC[C@H](C(=O)O)CC4)n4ncnc(N)c34)[nH]c12
# Procedure, shortened: as §1
# lapatinib = compound: CS(=O)(=O)CCNCc1ccc(-c2ccc3ncnc(Nc4ccc(OCc5cccc(F)c5)c(Cl)c4)c3c2)o1 [lapatinib]
# Procedure, shortened: as §1
# pictilisib = compound: CS(=O)(=O)N1CCN(Cc2cc3nc(-c4cccc5[nH]ncc45)nc(N4CCOCC4)c3s2)CC1 [pictilisib]
# Procedure, shortened: as §1
# UniProt P35222, sequence (P35222 whole entry, looked up): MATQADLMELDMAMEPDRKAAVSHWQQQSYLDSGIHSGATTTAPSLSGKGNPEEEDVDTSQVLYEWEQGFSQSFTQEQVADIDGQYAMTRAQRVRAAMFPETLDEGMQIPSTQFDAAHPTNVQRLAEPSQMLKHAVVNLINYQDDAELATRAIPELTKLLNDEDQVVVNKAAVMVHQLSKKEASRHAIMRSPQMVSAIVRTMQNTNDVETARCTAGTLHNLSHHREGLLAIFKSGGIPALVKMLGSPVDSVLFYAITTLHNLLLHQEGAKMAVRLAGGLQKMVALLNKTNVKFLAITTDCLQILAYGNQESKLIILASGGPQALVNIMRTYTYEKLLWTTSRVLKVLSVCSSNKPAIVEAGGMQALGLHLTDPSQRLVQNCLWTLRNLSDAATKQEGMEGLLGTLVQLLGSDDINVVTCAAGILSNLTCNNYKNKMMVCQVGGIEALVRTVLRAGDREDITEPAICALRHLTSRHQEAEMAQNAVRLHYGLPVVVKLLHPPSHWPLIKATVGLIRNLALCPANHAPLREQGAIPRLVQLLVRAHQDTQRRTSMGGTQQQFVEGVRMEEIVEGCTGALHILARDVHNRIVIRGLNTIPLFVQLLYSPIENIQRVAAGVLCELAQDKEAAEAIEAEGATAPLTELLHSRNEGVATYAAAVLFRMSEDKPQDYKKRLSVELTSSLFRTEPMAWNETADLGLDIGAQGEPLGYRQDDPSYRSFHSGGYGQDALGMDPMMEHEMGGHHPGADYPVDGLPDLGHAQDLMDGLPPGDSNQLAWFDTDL
# UniProt Q13409, sequence (Q13409 whole entry, looked up): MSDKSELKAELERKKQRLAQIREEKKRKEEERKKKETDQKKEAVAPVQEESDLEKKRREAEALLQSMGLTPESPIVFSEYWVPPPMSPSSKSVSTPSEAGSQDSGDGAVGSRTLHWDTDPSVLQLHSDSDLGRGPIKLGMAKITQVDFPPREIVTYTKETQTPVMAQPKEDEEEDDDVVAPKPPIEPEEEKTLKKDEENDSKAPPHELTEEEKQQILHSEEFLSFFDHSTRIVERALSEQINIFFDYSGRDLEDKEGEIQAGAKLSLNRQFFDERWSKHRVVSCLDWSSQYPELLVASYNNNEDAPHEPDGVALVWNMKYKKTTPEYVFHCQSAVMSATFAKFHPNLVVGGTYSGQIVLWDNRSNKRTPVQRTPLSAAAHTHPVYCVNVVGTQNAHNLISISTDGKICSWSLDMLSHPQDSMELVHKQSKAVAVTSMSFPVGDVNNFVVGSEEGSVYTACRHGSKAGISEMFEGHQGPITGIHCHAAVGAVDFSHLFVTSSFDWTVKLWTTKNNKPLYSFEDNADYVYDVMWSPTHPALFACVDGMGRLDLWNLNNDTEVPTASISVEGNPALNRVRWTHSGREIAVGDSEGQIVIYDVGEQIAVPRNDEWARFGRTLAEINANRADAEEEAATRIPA
# UniProt Q9H773, sequence (Q9H773 whole entry, looked up): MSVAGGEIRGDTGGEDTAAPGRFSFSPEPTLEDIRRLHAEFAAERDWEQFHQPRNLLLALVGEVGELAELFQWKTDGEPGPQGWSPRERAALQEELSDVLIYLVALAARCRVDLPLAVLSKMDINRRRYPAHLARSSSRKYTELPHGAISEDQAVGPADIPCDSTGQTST
# UniProt O00148, sequence (O00148 whole entry, looked up): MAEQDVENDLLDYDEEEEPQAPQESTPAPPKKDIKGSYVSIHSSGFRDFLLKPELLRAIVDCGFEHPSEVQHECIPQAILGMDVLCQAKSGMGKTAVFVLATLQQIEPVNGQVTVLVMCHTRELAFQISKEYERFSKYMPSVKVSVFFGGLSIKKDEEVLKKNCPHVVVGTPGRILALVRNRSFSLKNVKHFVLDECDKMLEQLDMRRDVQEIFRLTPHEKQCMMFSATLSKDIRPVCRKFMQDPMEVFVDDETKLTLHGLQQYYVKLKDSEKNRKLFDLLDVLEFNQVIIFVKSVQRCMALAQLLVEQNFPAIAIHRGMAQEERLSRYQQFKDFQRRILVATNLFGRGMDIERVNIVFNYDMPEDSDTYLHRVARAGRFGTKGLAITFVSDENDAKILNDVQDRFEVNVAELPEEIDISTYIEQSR
# UniProt Q9H410, sequence (Q9H410 whole entry, looked up): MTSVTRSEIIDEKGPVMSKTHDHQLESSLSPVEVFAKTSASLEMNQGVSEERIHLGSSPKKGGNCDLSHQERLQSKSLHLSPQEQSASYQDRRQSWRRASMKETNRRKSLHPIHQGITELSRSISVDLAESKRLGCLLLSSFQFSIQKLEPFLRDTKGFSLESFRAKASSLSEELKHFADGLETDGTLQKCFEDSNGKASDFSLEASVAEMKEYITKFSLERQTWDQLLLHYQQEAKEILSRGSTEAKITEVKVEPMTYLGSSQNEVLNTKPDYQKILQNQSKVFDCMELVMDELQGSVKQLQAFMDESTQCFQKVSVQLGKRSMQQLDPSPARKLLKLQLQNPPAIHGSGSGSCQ
# UniProt Q96E09, sequence (Q96E09 whole entry, looked up): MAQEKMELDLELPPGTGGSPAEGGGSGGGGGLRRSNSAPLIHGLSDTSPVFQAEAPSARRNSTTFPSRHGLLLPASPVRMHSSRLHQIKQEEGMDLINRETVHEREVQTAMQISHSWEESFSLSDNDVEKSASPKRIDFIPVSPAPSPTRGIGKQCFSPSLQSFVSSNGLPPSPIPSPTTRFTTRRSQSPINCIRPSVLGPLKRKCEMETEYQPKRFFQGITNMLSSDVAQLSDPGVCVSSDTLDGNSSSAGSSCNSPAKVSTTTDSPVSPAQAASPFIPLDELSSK
# UniProt P18074, sequence (P18074 whole entry, looked up): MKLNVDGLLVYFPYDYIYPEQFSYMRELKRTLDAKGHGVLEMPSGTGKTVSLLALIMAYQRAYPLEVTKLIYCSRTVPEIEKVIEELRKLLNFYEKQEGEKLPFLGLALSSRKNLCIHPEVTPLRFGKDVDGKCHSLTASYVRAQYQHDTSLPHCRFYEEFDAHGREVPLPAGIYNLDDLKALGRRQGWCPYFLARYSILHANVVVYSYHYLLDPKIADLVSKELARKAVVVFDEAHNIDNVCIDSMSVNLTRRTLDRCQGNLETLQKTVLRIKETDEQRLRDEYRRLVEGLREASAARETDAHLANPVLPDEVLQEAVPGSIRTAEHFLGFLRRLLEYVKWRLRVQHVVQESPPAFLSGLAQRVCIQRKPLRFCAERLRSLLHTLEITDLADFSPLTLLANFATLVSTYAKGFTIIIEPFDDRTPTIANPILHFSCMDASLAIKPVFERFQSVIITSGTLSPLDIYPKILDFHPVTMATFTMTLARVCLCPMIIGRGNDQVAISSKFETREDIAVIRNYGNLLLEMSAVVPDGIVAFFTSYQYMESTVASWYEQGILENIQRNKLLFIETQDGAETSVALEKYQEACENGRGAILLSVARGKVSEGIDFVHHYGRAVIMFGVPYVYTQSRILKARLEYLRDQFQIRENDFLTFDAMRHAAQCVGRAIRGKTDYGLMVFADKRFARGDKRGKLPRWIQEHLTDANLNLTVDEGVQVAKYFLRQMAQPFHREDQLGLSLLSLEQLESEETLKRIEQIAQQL
# UniProt Q8IYI6, sequence (Q8IYI6 whole entry, looked up): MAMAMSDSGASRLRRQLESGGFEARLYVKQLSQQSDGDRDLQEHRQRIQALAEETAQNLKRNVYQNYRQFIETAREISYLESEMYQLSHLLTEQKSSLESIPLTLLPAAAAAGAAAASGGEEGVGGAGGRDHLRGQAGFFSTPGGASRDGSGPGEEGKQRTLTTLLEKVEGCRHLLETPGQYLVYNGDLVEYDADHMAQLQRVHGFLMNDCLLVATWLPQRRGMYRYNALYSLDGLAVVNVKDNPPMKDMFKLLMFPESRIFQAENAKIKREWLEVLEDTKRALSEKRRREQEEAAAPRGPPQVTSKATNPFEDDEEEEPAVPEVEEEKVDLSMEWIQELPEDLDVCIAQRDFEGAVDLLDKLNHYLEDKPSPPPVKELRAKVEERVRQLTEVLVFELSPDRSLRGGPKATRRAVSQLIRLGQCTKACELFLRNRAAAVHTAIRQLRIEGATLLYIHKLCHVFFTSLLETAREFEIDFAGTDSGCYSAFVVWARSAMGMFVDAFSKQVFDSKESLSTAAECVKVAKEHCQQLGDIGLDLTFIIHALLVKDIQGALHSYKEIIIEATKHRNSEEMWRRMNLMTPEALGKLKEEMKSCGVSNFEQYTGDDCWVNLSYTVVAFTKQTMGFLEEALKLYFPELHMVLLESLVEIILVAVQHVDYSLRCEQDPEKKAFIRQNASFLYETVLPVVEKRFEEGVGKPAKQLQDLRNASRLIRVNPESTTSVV
# UniProt P11182, sequence (P11182 whole entry, looked up): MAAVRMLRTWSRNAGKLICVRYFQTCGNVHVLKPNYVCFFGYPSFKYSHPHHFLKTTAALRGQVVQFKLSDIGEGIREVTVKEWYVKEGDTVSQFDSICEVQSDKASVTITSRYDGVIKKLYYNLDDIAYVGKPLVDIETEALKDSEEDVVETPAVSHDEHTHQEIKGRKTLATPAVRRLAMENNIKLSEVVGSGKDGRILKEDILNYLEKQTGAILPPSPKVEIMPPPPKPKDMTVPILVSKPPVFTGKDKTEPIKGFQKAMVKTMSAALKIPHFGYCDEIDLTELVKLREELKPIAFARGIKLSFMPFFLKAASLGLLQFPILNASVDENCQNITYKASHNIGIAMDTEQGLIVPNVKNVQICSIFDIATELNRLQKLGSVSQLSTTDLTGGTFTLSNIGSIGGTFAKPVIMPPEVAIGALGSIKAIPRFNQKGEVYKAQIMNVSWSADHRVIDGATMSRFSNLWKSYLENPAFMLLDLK
# UniProt O94905, sequence (O94905 whole entry, looked up): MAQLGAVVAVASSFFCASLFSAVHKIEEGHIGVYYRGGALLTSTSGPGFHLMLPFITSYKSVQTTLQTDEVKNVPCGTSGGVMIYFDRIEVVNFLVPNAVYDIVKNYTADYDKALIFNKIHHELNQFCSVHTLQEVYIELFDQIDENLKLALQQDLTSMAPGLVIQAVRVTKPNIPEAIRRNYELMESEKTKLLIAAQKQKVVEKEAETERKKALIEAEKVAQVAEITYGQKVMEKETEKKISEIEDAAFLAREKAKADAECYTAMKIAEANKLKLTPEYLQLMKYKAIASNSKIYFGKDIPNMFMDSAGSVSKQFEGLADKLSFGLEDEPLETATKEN
Target,log2 fold change [1],log2 fold change (filanesib),log2 fold change (zotarolimus),log2 fold change (idasanutlin),log2 fold change (alisertib),log2 fold change [2],log2 fold change (gefitinib),log2 fold change [3],log2 fold change (lapatinib),log2 fold change (pictilisib)
EDC4 (UniProt Q6P2E9),0.018,0.106,0.001,0.044,-0.028,0.062,-0.004,0,0.007,0.006
FADS3 (UniProt Q9Y5Q0),-0.067,-0.151,-0.062,0.007,0.005,-0.036,0.04,0.168,0.097,0.168
DSN1 (UniProt Q9H410),0.032,0.048,0.114,-0.013,0.018,-0.017,0.113,-0.23,-0.028,–
ERCC6 (UniProt Q03468),-0.067,-0.268,0.102,-0.14,0.102,-0.002,0.026,-0.042,0.077,-0.04
DLD (UniProt P09622),-0.003,-0.106,-0.032,0.004,-0.024,-0.056,-0.096,0.036,-0.015,0.067
EHD2 (UniProt Q9NZN4),0.001,-0.013,0.007,-0.025,-0.02,0.092,-0.034,0.055,-0.06,-0.051
DNAJB12 (UniProt Q9NXW2),0.023,-0.024,-0.06,-0.006,-0.081,0.023,0.029,0.006,-0.033,-0.051
DBT (UniProt P11182),0.009,0.012,0.007,0.015,0.003,-0.006,-0.021,0.039,0.004,0.052
EIF4G1 isoform 8 (UniProt Q04637),0.01,0.067,-0.121,0.09,-0.007,-0.003,-0.114,-0.369,-0.073,-0.27
ERCC2 (UniProt P18074),-0.024,0.018,0.068,0.063,0.001,-0.061,-0.03,-0.021,0.049,0.042
EFCAB14 (UniProt O75071),0.139,-0.018,0.147,0.027,0.043,-0.014,0.04,-0.04,0.021,0.06
FAM122A (UniProt Q96E09),-0.05,-0.004,-0.038,0.017,-0.068,-0.053,0.019,0.005,0.018,0.092
CTNNB1 (UniProt P35222),-0.082,0.174,0.029,-0.056,-0.084,0.072,-0.001,0.054,0,-0.2
FAM3A (UniProt P98173),-0.057,-0.022,0.005,0.007,0.044,-0.021,0.04,0.066,0.067,0.055
ERLIN2 (UniProt O94905),-0.006,0.039,0.034,0.09,-0.085,-0.143,-0.058,-0.076,-0.019,-0.09
DNAH11 (UniProt Q96DT5),0,0.047,0.04,0.03,-0.025,-0.137,-0.002,-0.203,0.216,0.552
EIF4G3 isoform 3 (UniProt O43432),-0.15,0.063,0.002,0,-0.003,-0.01,0.032,-0.32,0.142,–
DDX39A (UniProt O00148),0.135,-0.021,-0.017,-0.093,0.066,-0.16,-0.015,-0.028,-0.007,0.012
DDOST (UniProt P39656),-0.068,-0.009,0.036,0.013,-0.065,0.003,-0.019,0.012,0.019,-0.04
FAF2 (UniProt Q96CS3),-0.019,-0.022,0.035,0.007,0.004,-0.011,0.056,0.009,0.029,0.017
DYNC1I2 isoform 5 (UniProt Q13409),0.012,0.003,0.025,0.025,-0.051,0,-0.003,0.004,0.021,0.035
DCTPP1 (UniProt Q9H773),0.023,-0.02,0.083,-0.061,-0.067,-0.091,0,0.038,-0.058,-0.05
EIF4E2 (UniProt O60573),-0.062,-0.089,0.058,0.024,0.059,-0.043,0.043,-0.251,0.033,–
EEF1A1 (UniProt P68104),0.081,-0.119,0.182,-0.086,-0.347,-0.216,-0.029,-0.034,0.1,–
DHCR7 (UniProt Q9UBM7),-0.182,-0.025,-0.088,-0.278,0.01,0.101,0.088,-0.167,-0.009,-0.115
DCUN1D1 (UniProt Q96GG9),0.065,-0.003,0.015,-0.062,0.008,-0.021,0.004,0.031,0.019,0.015
"FADS1, A0A0A0MR51",-0.31 (active),-0.112,-0.004,0.055,-0.007,-0.111,0.049,0.009,0.044,-0.092
EXOC8 (UniProt Q8IYI6),0.005,-0.044,0.056,-0.072,0.014,0.038,-0.047,-0.003,-0.054,-0.156
